Unmarked numbers belong to inactive results. Where a call stands in place of a potency, no number is given. Calls of active or inactive are those of the source. The call rests on the fitted dose curve; in most records, active means well fitted curve in the direction sought with a large enough effect in the repeat runs; inconclusive means weak or mixed curves; inactive means flat fitted curve, though single readings scatter.
Assay: qHTS assay to test for compound auto fluorescence at 535 nm (green) in HEK293 cell free culture (AID 720682)
Details: cell-free medium, green autofluorescence 485/535 nm; series mostly up to 91.3 µM; activity change: at the top concentration
In short: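 Read-out: 485/535 nm fluorescence intensity, calibrated against fluorescein. Medium only (DMEM + 10% FBS, no cells); test compound or DMSO vehicle added by pintool before plate reading.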

Row | SMILES | Potency | activity change
1 | CCCCOCCOC(=O)c1ccccc1C(=O)OCCOCCCC | inactive | –
2 | CC(N)=O | – | -0.0184% [at 203 µM, hits give high values]
3 | BrC1CCC(Br)C(Br)CCC(Br)C(Br)CCC1Br (configuration not stated) | inactive | –
4 | O=C(Oc1ccccc1)c1ccccc1O | inactive | –
5 | Cc1ccnc2c1NC(=O)c1cccnc1N2C1CC1 | inactive | –

Assay: qHTS assay to test for compound auto fluorescence at 590 nm (red) in HEK293 cell free culture (AID 720683)
Details: cell-free medium autofluorescence, Ex540/Em590 red; series mostly up to 91.3 µM; fluorescence, % of fluorescent control: at the top concentration
In short: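 Tox21 10K library compounds were pinned into cell-free DMEM with 10% FBS and fluorescence was read at excitation 540 nm. Activity is expressed as Rose Bengal sodium equivalency.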

Row | SMILES | outcome | fluorescence, % of fluorescent control
6 | CCCCOCCOC(=O)c1ccccc1C(=O)OCCOCCCC | inactive | –
7 | O=C(O)CP(=O)(O)O | – | 0.213% [at 46 µM]
8 | O=C(Nc1ccccc1SSc1ccccc1NC(=O)c1ccccc1)c1ccccc1 | inactive | –
9 | CC(N)=O | – | 0.209% [at 203 µM]
10 | NC12CC3CC(CC(C3)C1)C2 | – | -0.105% [at 46 µM]
11 | Cc1cccc(O)c1C | inactive | –
12 | [Cl][In]([Cl])[Cl] | inactive | –
13 | BrC1CCC(Br)C(Br)CCC(Br)C(Br)CCC1Br (configuration not stated) | inactive | –
14 | Nc1nc(=S)c2[nH]cnc2[nH]1 | inactive | –
15 | O=C(Oc1ccccc1)c1ccccc1O | inactive | –
16 | CC(C)CCOCc1ccccc1 | – | 0.162%
17 | Cc1ccc(-c2cc(C(F)(F)F)nn2-c2ccc(S(N)(=O)=O)cc2)cc1 | inactive | –
18 | CN(C)c1ccc(C(=C2C=CC(=[N+](C)C)C=C2)c2ccccc2)cc1 | inactive | –
19 | CCCCC/C=C/CC1CC(=O)OC1=O (configuration not stated) | – | 0.0483%
20 | C=CC(=O)OCCCCCCOC(=O)C=C | inactive | –
21 | Cc1occc(=O)c1OC(=O)C(C)C | – | -0.159%
22 | Nc1ccc(O)cc1 | inactive | –
23 | O=C1OC2(c3ccc(O)cc3Oc3cc(O)ccc32)c2ccccc21 | inactive | –
24 | CCC(C)(Oc1ccc(C2(c3ccc(OC(C)(CC)C(=O)O)cc3)CCCCC2)cc1)C(=O)O (configuration not stated) | – | -0.112% [at 46 µM]

Row | SMILES | outcome | fluorescence, % of fluorescent control
25 | O=Cc1ccc(Cl)cc1 | – | 0.0477%
26 | Cc1ccnc2c1NC(=O)c1cccnc1N2C1CC1 | inactive | –
27 | CC(=O)OCC1=C(C(=O)O)N2C(=O)[C@@H](NC(=O)Cc3cccs3)[C@H]2SC1 | – | 0.137% [at 46 µM]
28 | O=Nc1ccc(Nc2ccccc2)cc1 | inactive | –
29 | CC1=C(C=O)C(C)(C)CC=C1 | – | 0.0311% [at 95.7 µM]
30 | CC[C@H]1CN2CCc3cc(OC)c(OC)cc3[C@@H]2C[C@@H]1C[C@H]1NCCc2cc(OC)c(OC)cc21 | inactive | –
31 | CC(C)(C)c1cc(C(C)(C)C)c(O)c(C(C)(C)C)c1 | inactive | –
32 | Nc1cc(S(=O)(=O)O)cc2cc(S(=O)(=O)O)cc(O)c12 | – | 0.0662%
33 | CC(C)(C)c1ccccc1 | – | -0.0669%
34 | O=C(O)CCc1ccccc1 | – | -0.188%
35 | CCC[C@H](N[C@@H](C)C(=O)N1[C@H](C(=O)O)C[C@@H]2CCCC[C@@H]21)C(=O)OCC | – | -0.668% [at 46 µM]
36 | CN(C)c1ccc2nc3ccc(=[N+](C)C)cc-3sc2c1 | inactive | –
37 | CCCCC(CC)COC(=O)CC(C(=O)OCC(CC)CCCC)S(=O)(=O)O (configuration not stated) | inactive | –
38 | Nc1nc2ccccc2[nH]1 | inactive | –
39 | Cc1ccc(S(=O)(=O)Oc2ccc(N=Nc3ccc(-c4ccc(N=Nc5c(O)ccc6cc(S(=O)(=O)O)cc(S(=O)(=O)O)c56)c(C)c4)cc3C)cc2)cc1 | inactive | –
40 | CC[C@@H](N)CO | – | -0.164% [at 95.7 µM]
41 | Cc1cc(C(C)(C)C)c(O)c(C(C)(C)C)c1 | inactive | –
42 | CCN(CC)C(=O)Nc1ccc(OCC(O)CNC(C)(C)C)c(C(C)=O)c1 (configuration not stated) | – | -0.306% [at 46 µM]

Reference: PubChem BioAssay (Tox21)
